{"source": "PubChem BioAssay (Tox21)", "note": "Records with an inconclusive call do not appear. Activity calls are given as the source filed them. Calls follow the shape of the dose curve; as a rule, active = well fitted cell-killing curve with a large enough effect in the repeat runs; inconclusive = weak or mixed curves, or effect the other way; inactive = flat fitted curve, though single readings scatter. % is scaled to controls: 0 for no effect and ±100 for the full control effect; potency is read from the fitted curve at half-maximal effect.", "data": [{"experiment": "Caspase-3/7 induction in HepG2 cells by small molecules, qHTS cell viability counter screen (AID 1346981); also: nearly all actives have a fitted effect of over 30% in size", "details": "CellTiter-Fluor fluorescence, 17 h; series mostly up to 92.4 µM; activity change, negative = cytotoxicity: at the top concentration", "source_text": "U.S. Tox21 Program National Center for Advancing Translational Sciences [NCATS] NIH Chemical Genomics Center [NCGC] U.S. Environmental Protection Agency [EPA] National Institutes of Environmental Health Sciences [NIEHS] National Toxicology Program [NTP] U.S. Food and Drug Administration [FDA] Tox21 Assay Overview: Apoptosis is a process of programmed cell death and plays a central role in the development of multicellular organisms. It is a highly regulated process and induces cell death by activating caspases, which are the members of cysteine aspartic acid-specific protease (caspase) family. Caspases involved in apoptosis are classified by their mechanism of action as initiator caspases (caspase-2, -8, -9 and -10) and executioner caspases (caspase-3, -6, and -7). Inhibition of apoptosis results in number of cancers, autoimmune diseases, inflammatory diseases and viral infection. To identify small molecule compounds that induce apoptosis, a homogeneous, luminescent Caspase-Glo 3/7 assay was used. Wild type HepG2 cells were used to screen Tox21 libraries for identifying caspase-3/7 activity inducers. Also cytotoxicity of the compounds was tested in parallel by measuring the cell viability using CellTiter-Fluor assay system in the same wells.\nTox21 Assay Protocol Summary: HepG2 cells were dispensed at 2,000 per well in 5uL of culture medium into white solid bottom 1536-well plates (Corning Life Sciences, Corning, NY) using a Multidrop Combi (Thermo Scientific, Waltham, MA) dispenser. The assay plates were incubated at 37 C and 5% CO2 for 5hr, and then 23nL of compounds dissolved in DMSO and positive control were transferred using a Pintool station ([…], San Diego, CA). The assay plates were incubated at 37C and 5% CO2 for 17hr. For cytotoxicity read, after 16hr incubation at 37C, 1uL CellTiter-Fluor reagent (Promega Corporation, Madison, WI) was added to each well of the assay plates using Flying Reagent Dispenser (FRD, Aurora Discovery, San Diego, CA). After 1hr incubation at 37C and 5% CO2, the fluorescence signal was quantified using a ViewLux plate reader (PerkinElmer, Shelton, CT).", "values": [{"molecule": "O=C(OCCOCCOCCOC(=O)c1ccccc1)c1ccccc1", "activity change, negative = cytotoxicity": "1.32% (inactive)"}, {"molecule": "FC(F)(Cl)C(F)(Cl)Cl", "activity change, negative = cytotoxicity": "2.56% (inactive)"}, {"molecule": "CCC(C)C1N=C(C)C(C)S1", "note": "(stereo not given)", "activity change, negative = cytotoxicity": "0.088% (inactive)"}, {"molecule": "O=C(Nc1ccccc1)c1cc([N+](=O)[O-])ccc1Cl", "activity change, negative = cytotoxicity": "0.0461% (inactive)"}, {"molecule": "CC(=O)Nc1ccccc1O", "activity change, negative = cytotoxicity": "0.448% (inactive)"}, {"molecule": "CC(C)CCCCCOC(=O)CS", "activity change, negative = cytotoxicity": "-0.023% (inactive)"}, {"molecule": "CC1=C(C)C(=O)C(C(CCCCCC(=O)O)c2ccccc2)=C(C)C1=O", "note": "(stereo not given)", "activity change, negative = cytotoxicity": "-4.27% [at 42.5 µM] (inactive)"}, {"molecule": "Nc1nc(Cl)nc2c1ncn2[C@H]1C[C@H](O)[C@@H](CO)O1", "activity change, negative = cytotoxicity": "0.453% (inactive)"}, {"molecule": "C=CC(=O)OCCCCCCCCCC", "activity change, negative = cytotoxicity": "5.08% (inactive)"}, {"molecule": "c1ccc(CN(Cc2ccccc2)Cc2ccccc2)cc1", "activity change, negative = cytotoxicity": "10.3% (inactive)"}, {"molecule": "CCOc1cc(OCC)c(C(C)=O)cc1OCC", "Potency": "42.5 µM (active)"}, {"molecule": "FC1(F)C(F)(F)C(F)(F)C2(F)C(F)(C1(F)F)C(F)(F)C(F)(F)C1(F)C(F)(F)C(F)(F)C(F)(F)C(F)(F)C12F", "note": "(stereo not given)", "activity change, negative = cytotoxicity": "8.79% (inactive)"}, {"molecule": "O=C(O)c1ccncc1", "activity change, negative = cytotoxicity": "0.699% (inactive)"}, {"molecule": "CCc1ccc2c(c1)C(=O)c1ccccc1C2=O", "activity change, negative = cytotoxicity": "-2.87% (inactive)"}, {"molecule": "CCCCCCC/C=C/C=O", "activity change, negative = cytotoxicity": "3.42% (inactive)"}, {"molecule": "CC(C)Cc1nccs1", "activity change, negative = cytotoxicity": "-0.547% (inactive)"}, {"molecule": "O=C(c1ccc(Cl)cc1)c1ccc(Cl)cc1", "activity change, negative = cytotoxicity": "1.53% (inactive)"}, {"molecule": "Cc1c(Nc2ncccc2C(=O)O)cccc1C(F)(F)F", "activity change, negative = cytotoxicity": "2.14% [at 42.5 µM] (inactive)"}, {"molecule": "COc1ccc(C(=O)c2ccc(C)cc2)c(O)c1", "activity change, negative = cytotoxicity": "-6.14% (inactive)"}, {"molecule": "CC(C(=O)O)c1ccc2c(c1)Cc1cccnc1O2", "note": "(stereo not given)", "activity change, negative = cytotoxicity": "7.87% [at 42.5 µM] (inactive)"}, {"molecule": "NC(=O)c1cc[n+](CC2=C(C(=O)[O-])N3C(=O)[C@@H](NC(=O)Cc4cccs4)[C@H]3SC2)cc1", "activity change, negative = cytotoxicity": "-6.17% [at 42.5 µM] (inactive)"}, {"molecule": "CCCCCCCCCC(C)C=O", "note": "(stereo not given)", "activity change, negative = cytotoxicity": "-0.118% (inactive)"}, {"molecule": "CC(CC(C#N)(c1ccccc1)C(C)C)N(C)C", "note": "(stereo not given)", "activity change, negative = cytotoxicity": "-0.789% [at 42.5 µM] (inactive)"}, {"molecule": "C(/C=C/C=C/Nc1ccccc1)=Nc1ccccc1", "activity change, negative = cytotoxicity": "8.68% (inactive)"}, {"molecule": "c1ccc(-c2ccc(-c3ccccc3)cc2)cc1", "activity change, negative = cytotoxicity": "6.27% [at 19 µM] (inactive)"}, {"molecule": "CC/C=C\\CCO", "activity change, negative = cytotoxicity": "4.91% (inactive)"}, {"molecule": "CCCCC(CC)COCCC#N", "note": "(stereo not given)", "activity change, negative = cytotoxicity": "1.58% (inactive)"}, {"molecule": "Cc1cc(SC2=C(O)C[C@@](CCc3ccc(N)cc3)(C(C)C)OC2=O)c(C(C)(C)C)cc1CO", "activity change, negative = cytotoxicity": "-1.39% (inactive)"}, {"molecule": "OCC(O)c1ccccc1", "note": "(stereo not given)", "activity change, negative = cytotoxicity": "0.317% (inactive)"}, {"molecule": "CC(C)(C(=O)O)c1ccc(C(O)CCCN2CCC(C(O)(c3ccccc3)c3ccccc3)CC2)cc1", "note": "(stereo not given)", "activity change, negative = cytotoxicity": "-0.156% [at 42.5 µM] (inactive)"}, {"molecule": "S=c1[nH][nH]c(=S)s1", "activity change, negative = cytotoxicity": "7.84% (inactive)"}, {"molecule": "CCC(=O)O[C@@H]1C[C@H]2CC[C@]1(C)C2(C)C", "activity change, negative = cytotoxicity": "4.57% (inactive)"}, {"molecule": "Cc1ccc2c(Cl)cc(Cl)c(O)c2n1", "activity change, negative = cytotoxicity": "4.02% [at 42.5 µM] (inactive)"}, {"molecule": "CC(C)NC(=O)c1ccccc1N", "activity change, negative = cytotoxicity": "9.15% (inactive)"}, {"molecule": "CCN(CC)CC(=O)OCC(=O)[C@@]1(O)CC[C@H]2[C@@H]3CCC4=CC(=O)CC[C@]4(C)[C@H]3[C@@H](O)C[C@@]21C", "activity change, negative = cytotoxicity": "12% [at 42.5 µM] (inactive)"}, {"molecule": "C[C@@H](O)[C@H]1C(=O)N2C(C(=O)O)=C(S[C@@H]3CN[C@H](CNS(N)(=O)=O)C3)[C@H](C)[C@H]12", "activity change, negative = cytotoxicity": "-0.502% [at 42.5 µM] (inactive)"}, {"molecule": "Clc1nc2ccccc2nc1Cl", "activity change, negative = cytotoxicity": "5.8% (inactive)"}, {"molecule": "COC(=O)c1cc(Cl)ccc1[N+](=O)[O-]", "activity change, negative = cytotoxicity": "-0.926% (inactive)"}, {"molecule": "CCOc1ccc(NC(C)=O)cc1N", "activity change, negative = cytotoxicity": "-1.62% (inactive)"}, {"molecule": "CC[C@H](NC(C)C)[C@H](O)c1ccc(O)c2[nH]c(=O)ccc12", "activity change, negative = cytotoxicity": "-0.468% [at 42.5 µM] (inactive)"}]}]}
